The source of these data is PMC7862700, “An all-to-all approach to the identification of sequence-specific readers for epigenetic DNA modifications on cytosine”.

Holding throughout (assay): DAPPL (digital affinity profiling via proximity ligation, sequencing); 10 mM Tris-HCl pH 7.5, 50 mM NaCl, 1 mM DTT, 4% glycerol, room temperature, 30 min; GST-TFs on glutathione beads, 16-mer random dsDNA library, 0.1% formaldehyde crosslink after washing; high values mean tight binding
What all share (settings): protein: recombinant; tags: N-terminal GST; dsDNA, one strand shown

Assay [1] addresses T1, FLI1 (Homo sapiens, UniProt Q01543 1-452).
T1 sequence: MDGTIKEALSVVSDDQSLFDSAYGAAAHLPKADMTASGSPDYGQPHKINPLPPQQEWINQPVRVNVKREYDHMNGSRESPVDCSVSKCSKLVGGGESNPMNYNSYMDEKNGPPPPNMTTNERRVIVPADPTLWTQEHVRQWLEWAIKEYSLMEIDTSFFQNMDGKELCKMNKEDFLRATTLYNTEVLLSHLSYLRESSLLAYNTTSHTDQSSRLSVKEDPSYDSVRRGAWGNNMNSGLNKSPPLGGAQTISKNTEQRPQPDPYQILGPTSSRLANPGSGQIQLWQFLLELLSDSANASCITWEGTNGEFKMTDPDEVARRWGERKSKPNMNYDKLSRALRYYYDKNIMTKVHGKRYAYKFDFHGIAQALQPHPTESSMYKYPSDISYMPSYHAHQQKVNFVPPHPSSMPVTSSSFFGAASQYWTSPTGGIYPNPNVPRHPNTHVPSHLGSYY
An outline of the steps: (§1)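 Yeast served to express human transcription factors as GST fusions, which were then captured on glutathione beads and labelled with DNA barcodes. Pooled with a tag-only sample, they were incubated with 200 nmole of a 16-mer random double-stranded DNA library for 30 min at room temperature in Tris/NaCl/DTT/glycerol buffer, washed, crosslinked with 0.1% formaldehyde, ligated by proximity, amplified by PCR and sequenced. Dividing each hexamer's read frequency for a factor by its frequency for the tag-only sample gives the binding signal.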

Assay [2] concerns the target T2, SPDEF (Homo sapiens, UniProt O95238 1-335).
T2 sequence: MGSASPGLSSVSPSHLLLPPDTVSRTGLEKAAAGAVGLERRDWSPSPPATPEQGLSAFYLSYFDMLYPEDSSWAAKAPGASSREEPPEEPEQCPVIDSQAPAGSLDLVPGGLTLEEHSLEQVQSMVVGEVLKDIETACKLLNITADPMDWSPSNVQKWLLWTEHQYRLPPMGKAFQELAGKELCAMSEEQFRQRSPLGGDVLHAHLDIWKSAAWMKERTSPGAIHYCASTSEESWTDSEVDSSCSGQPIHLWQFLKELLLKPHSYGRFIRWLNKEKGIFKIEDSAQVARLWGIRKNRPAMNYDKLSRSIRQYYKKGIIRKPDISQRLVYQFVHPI
In short, it runs like this: as §1

The target in assay [3] is T3, ELF5 (Homo sapiens, UniProt Q9UKW6-2 1-255).
T3 sequence: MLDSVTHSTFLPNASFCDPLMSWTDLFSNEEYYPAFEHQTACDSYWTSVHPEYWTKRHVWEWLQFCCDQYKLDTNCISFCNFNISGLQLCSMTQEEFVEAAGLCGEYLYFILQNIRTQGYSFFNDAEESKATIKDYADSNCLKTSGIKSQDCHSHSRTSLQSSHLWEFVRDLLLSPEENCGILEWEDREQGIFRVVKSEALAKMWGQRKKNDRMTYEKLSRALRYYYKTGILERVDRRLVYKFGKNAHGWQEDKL
An outline of the steps:
as §1

Assay [4] has as its target T4, ELK3 (Homo sapiens, UniProt P41970 1-407).
T4 sequence: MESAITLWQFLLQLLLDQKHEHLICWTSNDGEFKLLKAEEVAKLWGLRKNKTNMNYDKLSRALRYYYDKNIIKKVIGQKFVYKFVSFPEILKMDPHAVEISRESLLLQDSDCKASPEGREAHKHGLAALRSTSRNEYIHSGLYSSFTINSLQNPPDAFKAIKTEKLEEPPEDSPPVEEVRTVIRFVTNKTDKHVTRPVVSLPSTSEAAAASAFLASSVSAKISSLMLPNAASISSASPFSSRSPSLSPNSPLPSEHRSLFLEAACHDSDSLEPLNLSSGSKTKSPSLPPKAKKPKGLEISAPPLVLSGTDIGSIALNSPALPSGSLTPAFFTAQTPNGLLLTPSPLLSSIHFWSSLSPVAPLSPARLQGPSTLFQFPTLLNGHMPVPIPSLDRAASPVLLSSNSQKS
An outline of the steps:
as §1

For assay [5], the target named is CRX (Homo sapiens, UniProt O43186 1-299). In short, it runs like this: as §1
CRX, sequence (O43186 whole entry): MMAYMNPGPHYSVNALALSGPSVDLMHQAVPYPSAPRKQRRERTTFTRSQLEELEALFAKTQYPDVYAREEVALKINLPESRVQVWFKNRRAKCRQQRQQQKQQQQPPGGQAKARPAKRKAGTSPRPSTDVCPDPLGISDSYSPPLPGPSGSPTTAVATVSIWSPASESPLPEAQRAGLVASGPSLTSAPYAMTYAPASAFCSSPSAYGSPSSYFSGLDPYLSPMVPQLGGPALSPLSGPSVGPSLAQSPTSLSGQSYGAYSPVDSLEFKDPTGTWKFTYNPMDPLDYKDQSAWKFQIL

Consider CGATGC, for which the binding signal in assay [1] is 1.13 fold enrichment (6-mer frequency, TF over GST control); in assay [2], 1.07 fold enrichment (6-mer frequency, TF over GST control).

Take CATCAT: the binding signal is 1.06 fold enrichment (6-mer frequency, TF over GST control) in assay [1] and 1.07 fold enrichment (6-mer frequency, TF over GST control) in assay [3].

Consider ATGCCA, for which the binding signal in assay [1] was 1.01 fold enrichment (6-mer frequency, TF over GST control); in assay [2] it was 1.04 fold enrichment (6-mer frequency, TF over GST control); in assay [3], 1.01 fold enrichment (6-mer frequency, TF over GST control).

Turning to TCATGT, the binding signal is 1.14 fold enrichment (6-mer frequency, TF over GST control) in assay [1]; 1.12 fold enrichment (6-mer frequency, TF over GST control) in assay [2]; 1.01 fold enrichment (6-mer frequency, TF over GST control) in assay [3].

On to TGGGGT, for which the binding signal was 1.02 fold enrichment (6-mer frequency, TF over GST control) in assay [1]; 1.17 fold enrichment (6-mer frequency, TF over GST control) in assay [4]; 1.08 fold enrichment (6-mer frequency, TF over GST control) in assay [2]; 1.01 fold enrichment (6-mer frequency, TF over GST control) in assay [3].

Consider ACCATT, for which the binding signal in assay [1] is 1.22 fold enrichment (6-mer frequency, TF over GST control); in assay [4], 1.28 fold enrichment (6-mer frequency, TF over GST control); in assay [2] it was 1 fold enrichment (6-mer frequency, TF over GST control); in assay [3], 1.15 fold enrichment (6-mer frequency, TF over GST control).

For the sequence ATGCAG, the binding signal was 1.09 fold enrichment (6-mer frequency, TF over GST control) in assay [1]; 1.05 fold enrichment (6-mer frequency, TF over GST control) in assay [2]; 1.06 fold enrichment (6-mer frequency, TF over GST control) in assay [3].

Regarding CATGTT, the binding signal in assay [1] is 1.05 fold enrichment (6-mer frequency, TF over GST control); in assay [2] it was 1.02 fold enrichment (6-mer frequency, TF over GST control).

For CGCCTG, the binding signal is 1.11 fold enrichment (6-mer frequency, TF over GST control) in assay [1]; 1.06 fold enrichment (6-mer frequency, TF over GST control) in assay [4]; 1.03 fold enrichment (6-mer frequency, TF over GST control) in assay [2]; 1.12 fold enrichment (6-mer frequency, TF over GST control) in assay [3].

As for CCAACC, the binding signal is 1.12 fold enrichment (6-mer frequency, TF over GST control) in assay [1]; 1.06 fold enrichment (6-mer frequency, TF over GST control) in assay [4]; 1.11 fold enrichment (6-mer frequency, TF over GST control) in assay [2]; 1.05 fold enrichment (6-mer frequency, TF over GST control) in assay [3].

Turning to CATGCA, the binding signal in assay [1] was 1.1 fold enrichment (6-mer frequency, TF over GST control); in assay [4] it was 1.02 fold enrichment (6-mer frequency, TF over GST control); in assay [2], 1.13 fold enrichment (6-mer frequency, TF over GST control); in assay [3] it was 1.01 fold enrichment (6-mer frequency, TF over GST control).

Take AAGGGC: the binding signal is 1.06 fold enrichment (6-mer frequency, TF over GST control) in assay [1]; 1.18 fold enrichment (6-mer frequency, TF over GST control) in assay [4]; 1.07 fold enrichment (6-mer frequency, TF over GST control) in assay [2]; 1.04 fold enrichment (6-mer frequency, TF over GST control) in assay [3].

For the sequence GCCCAA, the binding signal in assay [1] is 1.04 fold enrichment (6-mer frequency, TF over GST control); in assay [2], 1.08 fold enrichment (6-mer frequency, TF over GST control).

As for GTACCC, the binding signal is 1.08 fold enrichment (6-mer frequency, TF over GST control) in assay [1]; 1.12 fold enrichment (6-mer frequency, TF over GST control) in assay [4]; 1.14 fold enrichment (6-mer frequency, TF over GST control) in assay [2]; 1.01 fold enrichment (6-mer frequency, TF over GST control) in assay [3].

Consider GCCTGA, for which the binding signal is 1.05 fold enrichment (6-mer frequency, TF over GST control) in assay [1] and 1.05 fold enrichment (6-mer frequency, TF over GST control) in assay [3].

Turning to GTAGCT, the binding signal in assay [1] was 1.15 fold enrichment (6-mer frequency, TF over GST control); in assay [4], 1.07 fold enrichment (6-mer frequency, TF over GST control); in assay [5] it was 1.02 fold enrichment (6-mer frequency, TF over GST control); in assay [3] it was 1.07 fold enrichment (6-mer frequency, TF over GST control).

Consider CAAGTT, for which the binding signal is 1.11 fold enrichment (6-mer frequency, TF over GST control) in assay [1]; 1.03 fold enrichment (6-mer frequency, TF over GST control) in assay [4]; 1.02 fold enrichment (6-mer frequency, TF over GST control) in assay [2]; 1.03 fold enrichment (6-mer frequency, TF over GST control) in assay [3].

On to CACGCA, for which the binding signal in assay [1] is 1.11 fold enrichment (6-mer frequency, TF over GST control); in assay [4], 1.14 fold enrichment (6-mer frequency, TF over GST control).

For TGTAAC, the binding signal was 1.29 fold enrichment (6-mer frequency, TF over GST control) in assay [1]; 1.2 fold enrichment (6-mer frequency, TF over GST control) in assay [4]; 1.23 fold enrichment (6-mer frequency, TF over GST control) in assay [2]; 1.21 fold enrichment (6-mer frequency, TF over GST control) in assay [3].

Consider ACCAAA, for which the binding signal in assay [1] was 1.01 fold enrichment (6-mer frequency, TF over GST control); in assay [2], 1.04 fold enrichment (6-mer frequency, TF over GST control).

Turning to GGTATC, the binding signal was 1.11 fold enrichment (6-mer frequency, TF over GST control) in assay [1] and 1.33 fold enrichment (6-mer frequency, TF over GST control) in assay [2].

As to TGTGCG, the binding signal in assay [1] is 1.03 fold enrichment (6-mer frequency, TF over GST control); in assay [4], 1.01 fold enrichment (6-mer frequency, TF over GST control); in assay [3] it was 1.07 fold enrichment (6-mer frequency, TF over GST control).

Regarding ACAGCA, the binding signal is 1.01 fold enrichment (6-mer frequency, TF over GST control) in assay [1] and 1.02 fold enrichment (6-mer frequency, TF over GST control) in assay [4].

Regarding CATACA, the binding signal was 1.11 fold enrichment (6-mer frequency, TF over GST control) in assay [1]; 1.22 fold enrichment (6-mer frequency, TF over GST control) in assay [4]; 1.05 fold enrichment (6-mer frequency, TF over GST control) in assay [2].

ACACGC: the binding signal is 1.15 fold enrichment (6-mer frequency, TF over GST control) in assay [1]; 1.12 fold enrichment (6-mer frequency, TF over GST control) in assay [4]; 1.08 fold enrichment (6-mer frequency, TF over GST control) in assay [2]; 1.02 fold enrichment (6-mer frequency, TF over GST control) in assay [3].

On to CCCTGA, for which the binding signal in assay [1] was 1 fold enrichment (6-mer frequency, TF over GST control); in assay [4], 1.12 fold enrichment (6-mer frequency, TF over GST control); in assay [5], 1.03 fold enrichment (6-mer frequency, TF over GST control); in assay [3], 1.06 fold enrichment (6-mer frequency, TF over GST control).

With CCCCCC, the binding signal was 1.03 fold enrichment (6-mer frequency, TF over GST control) in assay [1]; 1.12 fold enrichment (6-mer frequency, TF over GST control) in assay [4]; 1.08 fold enrichment (6-mer frequency, TF over GST control) in assay [2]; 1.09 fold enrichment (6-mer frequency, TF over GST control) in assay [3].

For TATGTC, the binding signal in assay [1] was 1.05 fold enrichment (6-mer frequency, TF over GST control); in assay [4] it was 1.14 fold enrichment (6-mer frequency, TF over GST control); in assay [2] it was 1.14 fold enrichment (6-mer frequency, TF over GST control); in assay [3], 1.05 fold enrichment (6-mer frequency, TF over GST control).

For the sequence TGGCCG, the binding signal in assay [1] was 1.11 fold enrichment (6-mer frequency, TF over GST control); in assay [4], 1.14 fold enrichment (6-mer frequency, TF over GST control).

Consider GCCTGC, for which the binding signal in assay [1] is 1.03 fold enrichment (6-mer frequency, TF over GST control); in assay [4], 1.08 fold enrichment (6-mer frequency, TF over GST control); in assay [2], 1.02 fold enrichment (6-mer frequency, TF over GST control); in assay [3], 1.09 fold enrichment (6-mer frequency, TF over GST control).

For ACGACC, the binding signal was 1.18 fold enrichment (6-mer frequency, TF over GST control) in assay [1]; 1.31 fold enrichment (6-mer frequency, TF over GST control) in assay [4]; 1.2 fold enrichment (6-mer frequency, TF over GST control) in assay [2]; 1.17 fold enrichment (6-mer frequency, TF over GST control) in assay [3].

In the case of CTGGGC, the binding signal is 1.15 fold enrichment (6-mer frequency, TF over GST control) in assay [1]; 1.02 fold enrichment (6-mer frequency, TF over GST control) in assay [4]; 1 fold enrichment (6-mer frequency, TF over GST control) in assay [2].

In the case of AGCGCC, the binding signal in assay [1] is 1.01 fold enrichment (6-mer frequency, TF over GST control); in assay [4], 1.02 fold enrichment (6-mer frequency, TF over GST control); in assay [2], 1.02 fold enrichment (6-mer frequency, TF over GST control).
